Assay results: the supplement of paper PMC8728848
Only a selection was taken, and the strongest signals are over-represented in it overall.

How the values were obtained:
Test in all cases: glycan array binding signal (z-score within array); higher = stronger binding
Conditions in all cases: glycan notation: IUPAC condensed, linker removed
[1] = molecular target: Fuc(a1-2)Gal(b1-3)GalNAc(a1-3)[Fuc(a1-2)]Gal(b1-4)GlcNAc
In short: (§1)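 Columns mapping to the same glycan were averaged after glycan names were converted to IUPAC-condensed notation. The data come from 3228 arrays in the Consortium for Functional Glycomics database, limited to those with an available protein sequence. Binding is reported as a within-array Z-score averaged across arrays of one protein sequence and across linkers.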

[2] = molecular target: Fuc(a1-2)Gal(b1-3)GlcNAc(b1-2)Man(a1-3)[Fuc(a1-2)Gal(b1-3)GlcNAc(b1-2)Man(a1-6)]Man(b1-4)GlcNAc(b1-4)[Fuc(a1-6)]GlcNAc
In short: as §1

[3] = molecular target: Fuc(a1-2)Gal(b1-3)GlcNAc(b1-3)Gal(b1-4)Glc
In short: as §1

[4] = molecular target: Fuc(a1-2)Gal(b1-4)Glc
In short: as §1

[5] = molecular target: Fuc(a1-2)Gal3S(b1-4)GlcNAc
In short: as §1

[6] = molecular target: Fuc(a1-2)Gal6S(b1-4)Glc6S
In short: as §1

[7] = molecular target: Fuc(a1-2)[GalNAc(a1-4)]Gal(b1-4)GlcNAc
In short: as §1

[8] = molecular target: Fuc(a1-3)[Gal(b1-4)]GlcNAc
In short: as §1

[9] = molecular target: Gal(a1-3)Gal(b1-3)GlcNAc
In short: as §1

[10] = molecular target: Gal(a1-3)Gal(b1-3)[Fuc(a1-4)]GlcNAc(b1-2)Man(a1-3)[Gal(a1-3)Gal(b1-3)[Fuc(a1-4)]GlcNAc(b1-2)Man(a1-6)]Man(b1-4)GlcNAc(b1-4)GlcNAc
In short: as §1

[11] = molecular target: Gal(a1-4)Gal(b1-4)Glc
In short: as §1

[12] = molecular target: Gal(b1-3)GlcNAc(b1-2)[Gal(b1-3)GlcNAc(b1-6)]Man(a1-6)[Gal(b1-3)GlcNAc(b1-2)Man(a1-3)]Man(b1-4)GlcNAc(b1-4)GlcNAc
In short: as §1

[13] = molecular target: Gal(b1-3)GlcNAc(b1-3)Gal(b1-3)GlcNAc
In short: as §1

[14] = molecular target: Gal(b1-3)GlcNAc(b1-3)Gal(b1-4)GlcNAc(b1-3)Gal(b1-4)GlcNAc(b1-2)[Gal(b1-3)GlcNAc(b1-3)Gal(b1-4)GlcNAc(b1-3)Gal(b1-4)GlcNAc(b1-6)]Man(a1-6)[Gal(b1-3)GlcNAc(b1-3)Gal(b1-4)GlcNAc(b1-3)Gal(b1-4)GlcNAc(b1-2)Man(a1-3)]Man(b1-4)GlcNAc(b1-4)[Fuc(a1-6)]GlcNAc
In short: as §1

[15] = molecular target: Gal(b1-3)[Fuc(a1-4)]GlcNAc(b1-3)Gal(b1-4)GlcNAc
In short: as §1

[16] = molecular target: Gal(b1-3)[Neu5Ac(a2-6)]GlcNAc(b1-4)Gal(b1-4)Glc
In short: as §1

[17] = molecular target: Gal(b1-3)[Neu5Ac(b2-6)]GalNAc
In short: as §1

[18] = molecular target: Gal(b1-4)GalNAc(b1-3)[Fuc(a1-2)]Gal(b1-4)GlcNAc
In short: as §1

[19] = molecular target: Gal(b1-4)GlcNAc(a1-6)Gal(b1-4)GlcNAc
In short: as §1

[20] = molecular target: Gal(b1-4)GlcNAc(b1-2)Man
In short: as §1

[21] = molecular target: Gal(b1-4)GlcNAc(b1-2)[Gal(b1-4)GlcNAc(b1-4)]Man(a1-3)[Gal(b1-4)GlcNAc(b1-2)Man(a1-6)]Man(b1-4)GlcNAc(b1-4)GlcNAc
In short: as §1

[22] = molecular target: Gal(b1-4)GlcNAc(b1-2)[Gal(b1-4)GlcNAc(b1-4)]Man(a1-3)[GlcNAc(b1-4)][Gal(b1-4)GlcNAc(b1-2)[Gal(b1-4)GlcNAc(b1-6)]Man(a1-6)]Man(b1-4)GlcNAc(b1-4)GlcNAc
In short: as §1

[23] = molecular target: Gal(b1-4)GlcNAc(b1-2)[Gal(b1-4)GlcNAc(b1-6)]Man(a1-6)[Gal(b1-4)GlcNAc(b1-2)Man(a1-3)]Man(b1-4)GlcNAc(b1-4)GlcNAc
In short: as §1

[24] = molecular target: Gal(b1-4)GlcNAc(b1-2)[Gal(b1-4)GlcNAc(b1-6)]Man(a1-6)[Gal(b1-4)GlcNAc(b1-2)Man(a1-3)]Man(b1-4)GlcNAc(b1-4)[Fuc(a1-6)]GlcNAc
In short: as §1

[25] = molecular target: Gal(b1-4)GlcNAc(b1-2)[Gal(b1-4)GlcNAc(b1-6)]Man(a1-6)[GlcNAc(b1-4)][Gal(b1-4)GlcNAc(b1-2)[Gal(b1-4)GlcNAc(b1-4)]Man(a1-3)]Man(b1-4)GlcNAc(b1-4)[Fuc(a1-6)]GlcNAc
In short: as §1

[26] = molecular target: Gal(b1-4)GlcNAc(b1-3)Gal(b1-4)GlcNAc(b1-2)[Gal(b1-4)GlcNAc(b1-3)Gal(b1-4)GlcNAc(b1-6)]Man(a1-6)[Gal(b1-4)GlcNAc(b1-3)Gal(b1-4)GlcNAc(b1-2)Man(a1-3)]Man(b1-4)GlcNAc(b1-4)[Fuc(a1-6)]GlcNAc
In short: as §1

[27] = molecular target: Gal(b1-4)GlcNAc(b1-3)Gal(b1-4)GlcNAc(b1-3)Gal(b1-4)GlcNAc(b1-2)Man(a1-3)[Gal(b1-4)GlcNAc(b1-3)Gal(b1-4)GlcNAc(b1-3)Gal(b1-4)GlcNAc(b1-2)Man(a1-6)]Man(b1-4)GlcNAc(b1-4)[Fuc(a1-6)]GlcNAc
In short: as §1

[28] = molecular target: Gal(b1-4)GlcNAc(b1-3)Gal(b1-4)GlcNAc(b1-3)Gal(b1-4)GlcNAc(b1-2)[Gal(b1-4)GlcNAc(b1-3)Gal(b1-4)GlcNAc(b1-3)Gal(b1-4)GlcNAc(b1-6)]Man(a1-6)[Gal(b1-4)GlcNAc(b1-3)Gal(b1-4)GlcNAc(b1-3)Gal(b1-4)GlcNAc(b1-2)Man(a1-3)]Man(b1-4)GlcNAc(b1-4)[Fuc(a1-6)]GlcNAc
In short: as §1

[29] = molecular target: Gal(b1-4)GlcNAc(b1-3)Gal(b1-4)GlcNAc(b1-3)Gal(b1-4)GlcNAc(b1-3)Gal(b1-4)GlcNAc(b1-2)Man(a1-3)[Gal(b1-4)GlcNAc(b1-3)Gal(b1-4)GlcNAc(b1-3)Gal(b1-4)GlcNAc(b1-3)Gal(b1-4)GlcNAc(b1-2)Man(a1-6)]Man(b1-4)GlcNAc(b1-4)[Fuc(a1-6)]GlcNAc
In short: as §1

[30] = molecular target: Gal(b1-4)GlcNAc(b1-3)Gal(b1-4)GlcNAc(b1-3)Gal(b1-4)GlcNAc(b1-3)Gal(b1-4)GlcNAc(b1-2)[Gal(b1-4)GlcNAc(b1-3)Gal(b1-4)GlcNAc(b1-3)Gal(b1-4)GlcNAc(b1-3)Gal(b1-4)GlcNAc(b1-6)]Man(a1-6)[Gal(b1-4)GlcNAc(b1-3)Gal(b1-4)GlcNAc(b1-3)Gal(b1-4)GlcNAc(b1-3)Gal(b1-4)GlcNAc(b1-2)Man(a1-3)]Man(b1-4)GlcNAc(b1-4)[Fuc(a1-6)]GlcNAc
In short: as §1

B1: Threefoil (Haloarcula marismortui) (protein)
chain: GSSHHHHHHHHHHSSGLVPRGSHMGDGYYKLVARHSGKALDVENASTSDGANVIQYSYSGGDNQQWRLVDLGDGYYKLVARHSGKALDVENASTSDGANVIQYSYSGGDNQQWRLVDLGDGYYKLVARHSGKALDVENASTSDGANVIQYSYSGGDNQQWRLVDL
glycan array binding signal (z-score) [1]: -0.165
glycan array binding signal (z-score) [2]: 0.056
glycan array binding signal (z-score) [3]: -0.192
glycan array binding signal (z-score) [4]: -0.107
glycan array binding signal (z-score) [5]: -0.199
glycan array binding signal (z-score) [6]: -0.153
glycan array binding signal (z-score) [7]: -0.341
glycan array binding signal (z-score) [8]: -0.151
glycan array binding signal (z-score) [9]: -0.298
glycan array binding signal (z-score) [10]: -0.217
glycan array binding signal (z-score) [11]: 0.139
glycan array binding signal (z-score) [12]: 0.155
glycan array binding signal (z-score) [13]: -0.266
glycan array binding signal (z-score) [14]: 0.426
glycan array binding signal (z-score) [15]: 0.307
glycan array binding signal (z-score) [16]: -0.13
glycan array binding signal (z-score) [17]: -0.229
glycan array binding signal (z-score) [18]: -0.231
glycan array binding signal (z-score) [19]: 0.067
glycan array binding signal (z-score) [20]: -0.105
glycan array binding signal (z-score) [21]: 3.48
glycan array binding signal (z-score) [22]: 8.13
glycan array binding signal (z-score) [23]: 0.527
glycan array binding signal (z-score) [24]: 3.39
glycan array binding signal (z-score) [25]: 6.8
glycan array binding signal (z-score) [26]: 6.34
glycan array binding signal (z-score) [27]: 6.67
glycan array binding signal (z-score) [28]: 9.87
glycan array binding signal (z-score) [29]: 3.74
glycan array binding signal (z-score) [30]: 7.31
